From PMC5540273 (PLoS ONE, 2017)

Key:
Settings in all cases: concentration: 1 μM, replicates: in singlicate; n = 1
EIF2AK1 = system: EIF2AK1
EPHA1 = system: EPHA1
EPHA2 = system: EPHA2
EPHA3 = system: EPHA3
EPHA4 = system: EPHA4
EPHA5 = system: EPHA5
EPHA6 = system: EPHA6
EPHA7 = system: EPHA7
EPHA8 = system: EPHA8
EPHB1 = system: EPHB1
EPHB2 = system: EPHB2
EPHB3 = system: EPHB3
EPHB4 = system: EPHB4
EPHB6 = system: EPHB6
ERBB2 = system: ERBB2
ERBB3 = system: ERBB3
ERBB4 = system: ERBB4
ERK1 = system: T1, ERK1
T1 construct: gene MAPK3

ERK2 = system: T2, ERK2
T2 construct: gene MAPK1

ERK3 = system: T3, ERK3
T3 construct: gene MAPK6
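Also: KINOMEscan kinase panel screen.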

SMILES	%Inh (EIF2AK1) [%]	%Inh (EPHA1) [%]	%Inh (EPHA2) [%]	%Inh (EPHA3) [%]	%Inh (EPHA4) [%]	%Inh (EPHA5) [%]	%Inh (EPHA6) [%]	%Inh (EPHA7) [%]	%Inh (EPHA8) [%]	%Inh (EPHB1) [%]	%Inh (EPHB2) [%]	%Inh (EPHB3) [%]	%Inh (EPHB4) [%]	%Inh (EPHB6) [%]	%Inh (ERBB2) [%]	%Inh (ERBB3) [%]	%Inh (ERBB4) [%]	%Inh (ERK1) [%]	%Inh (ERK2) [%]	%Inh (ERK3) [%]
COc1ccc(-c2oc3ncnc(N)c3c2-c2ccc(OC)cc2)cc1 [SB-589132]	3	70	19	0	32	0	50	0	9	0	0	24	5	36	41	46	33	0	0	6
C[C@H]1CC[C@@H](C(=O)Nc2ccccc2)CN1c1cc(-c2ccc3c(N)n[nH]c3c2)nc(N)n1 [GSK2283293]	10	0	11	0	3	0	15	6	23	22	0	24	12	13	25	0	39	0	2	4
Fc1ccc(-c2ncn(CCCNCc3ccccc3)c2-c2ccncc2)cc1	0	4	10	0	6	7	23	0	19	15	14	19	17	36	10	23	0	5	14	0
Cn1ccc2ncnc(Oc3ccc(NC(=O)Nc4cccnc4)c(Cl)c3)c21	0	0	0	4	29	11	32	7	10	9	2	12	10	5	18	2	0	0	11	0
CS(=O)(=O)CCNCc1ccc(-c2ccc3ncnc(Nc4ccc(OCc5ccccc5)c(Cl)c4)c3c2)o1.Cl [GW574783]	0	3	1	0	13	0	15	0	8	3	0	18	8	28	100	69	90.8	4	0	0
CSc1ccc(NC2=C(c3ccccc3Cl)C(=O)NC2=O)cc1 [SB-342411]	0	2	27	16	7	0	0	6	14	9	15	0	3	18	0	0	0	5	0	0
CCn1c(-c2ccncc2)nc2cnccc21 [SB-735216]	19	23	5	99.1	10	0	16	0	14	0	16	11	7	8	0	33	0	0	0	0
CS(=O)(=O)CCNCc1nc(-c2ccc3ncnc(Nc4ccc(OCc5cccc(F)c5)c(Cl)c4)c3c2)cs1.Cl [GW583340]	0	5	0	13	0	0	0	0	0	1	0	0	5	19	99.7	0	99.1	0	0	12
COc1ccc(Nc2nccc(N3CCC(NC(=O)c4cccc(NC(C)=O)c4)C3)n2)cc1 (stereo not shown) [GSK1379732]	0	0	20	1	0	0	0	0	0	1	8	1	11	16	52	30	0	0	0	5
CN1c2ccc(-c3ccc(C(=O)NCCO)cc3)cc2-c2[nH]ncc2S1(=O)=O	0	11	27	14	14	19	22	3	0	7	20	18	23	54	8	0	10	10	11	5
CC(=O)Nc1n[nH]c2ncc(-c3ccccc3)cc12 [SB-548492]	0	17	0	2	8	15	29	0	32	15	0	16	14	36	0	0	29	12	11	1
Nc1nc(-c2ccccn2)c(-c2ccnc3ccccc23)s1 [GW548057]	0	6	0	15	0	0	6	13	20	5	14	14	0	27	53	31	11	0	0	10
O=C(Nc1ccccc1)Nc1ccc(Oc2ccc3nccn3n2)cc1	0	31	25	0	0	0	0	3	23	13	0	7	7	0	24	0	0	0	0	0
CC(C)(C)OC(=O)NC1CCCN(c2cc(-c3ccc4c(N)n[nH]c4c3)nc(N)n2)C1 (stereo not shown) [GSK2286096]	4	8	11	0	14	0	9	0	6	10	90.5	14	9	0	0	0	33	0	0	0
FC(F)(F)c1cc(Nc2nccc(-c3c(-c4ccc(Cl)cc4)nn4ncccc34)n2)ccc1Cl [GW829351]	0	0	0	0	4	0	0	0	3	0	0	0	0	0	0	0	45	0	0	0
Cl.Cn1ccc(-c2cccc(Nc3ccnc4cc(-c5nccs5)ccc34)c2)n1 [GW525701]	0	25	0	100	0	0	0	6	7	14	0	9	47	94.2	53	64	45	0	0	0
O=C(Nc1n[nH]c2nc(-c3ccco3)c(Br)cc12)c1ccc(CN2CCCC2)cc1.O=C(O)[C@H](O)[C@@H](O)C(=O)O [SB-742352]	0	3	0	0	100	0	100	0	7	6	47	0	0	95.7	0	0	27	0	0	0
COc1ccc(NC(=O)Nc2ccc(C)c(-c3ccc(C(=O)Nc4ccncc4)cc3)c2)cc1 [GSK1398475]	0	6	8	13	1	0	11	4	14	13	12	13	13	20	0	0	19	2	0	9
Cn1ccc2ncnc(Nc3ccc(Oc4cccc(Cl)c4)c(Cl)c3)c21	0	0	5	13	0	21	21	94.1	86	15	4	0	0	4	100	17	97	2	35	6
Cc1ccc(C)c(NC(=O)NCCNc2ccnc(Nc3ccc(F)cc3)n2)c1 [GSK1379878]	0	6	11	0	0	0	0	0	3	0	0	0	0	11	0	3	38	0	0	0
